Experiment [1] can be described thus: Quantitative High-Throughput drug screen in 47 multiple myeloma cell lines against the NCATS MIPE library collection: LP1_DSMZ cell viability assay (AID 1918982). Note: nearly all actives have a fitted effect of over 35% in size. The procedure, abridged:
(§1)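 Plated at 500 cells per well, myeloma lines received MIPE 4.0 compounds by pin tool. Following 48 h culture at 37 °C, CellTiter-Glo luminescence gave viability relative to DMSO and media-only controls.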

Experiment [2] can be described thus: Quantitative High-Throughput drug screen in 47 multiple myeloma cell lines against the NCATS MIPE library collection: KMS28PE_JCRB cell viability assay (AID 1918983). Note: nearly all actives have a fitted effect of over 35% in size. The procedure, abridged:
as §1

The nature of experiment [3]: Quantitative High-Throughput drug screen in 47 multiple myeloma cell lines against the NCATS MIPE library collection: KMS34_JCRB cell viability assay (AID 1918985). Note: nearly all actives have a fitted effect of over 40% in size. The procedure, abridged: as §1
Experiment [4] is described as follows: Quantitative High-Throughput drug screen in 47 multiple myeloma cell lines against the NCATS MIPE library collection: OCIMY5_PLB cell viability assay (AID 1918988). Note: nearly all actives have a fitted effect of over 65% in size. In short, it runs like this:
as §1

Experiment [5] is described as follows: Quantitative High-Throughput drug screen in 47 multiple myeloma cell lines against the NCATS MIPE library collection: SKMM1_PLB cell viability assay (AID 1919863). For viability: series mostly up to about 46 µM. Note: nearly all actives have a fitted effect of over 35% in size. The settings on record: SKMM1 myeloma viability, CellTiter-Glo ATP, 48 h; viability: hits give low values. The procedure, abridged:
as §1

A short description of experiment [6]: Quantitative High-Throughput drug screen in 47 multiple myeloma cell lines against the NCATS MIPE library collection: U266_ATCC cell viability assay (AID 1919864). Note: nearly all actives have a fitted effect of over 35% in size. In short, it runs like this: as §1
The nature of experiment [7]: Quantitative High-Throughput drug screen in 47 multiple myeloma cell lines against the NCATS MIPE library collection: XG6_PLB cell viability assay (AID 1919865). Note: nearly all actives have a fitted effect of over 40% in size. In short, it runs like this: as §1
The nature of experiment [8]: Quantitative High-Throughput drug screen in 47 multiple myeloma cell lines against the NCATS MIPE library collection: XG1_PLB cell viability assay (AID 1919866). Note: nearly all actives have a fitted effect of over 35% in size. In short, it runs like this: as §1
Experiment [9] in a line: Quantitative High-Throughput drug screen in 47 multiple myeloma cell lines against the NCATS MIPE library collection: UTMC2_PLB cell viability assay (AID 1919868). Note: nearly all actives have a fitted effect of over 55% in size. In short, it runs like this: as §1
The nature of experiment [10]: Quantitative High-Throughput drug screen in 47 multiple myeloma cell lines against the NCATS MIPE library collection: PE2_PLB cell viability assay (AID 1919869). Note: nearly all actives have a fitted effect of over 35% in size. The procedure, abridged: as §1
Experiment [11] is described as follows: Quantitative High-Throughput drug screen in 47 multiple myeloma cell lines against the NCATS MIPE library collection: PCM6_Riken cell viability assay (AID 1919870). Note: nearly all actives have a fitted effect of over 30% in size. In short, it runs like this:
as §1

Experiment [12] in a line: Quantitative High-Throughput drug screen in 47 multiple myeloma cell lines against the NCATS MIPE library collection: RPMI8226_ATCC cell viability assay (AID 1919871). Note: nearly all actives have a fitted effect of over 30% in size. In short, it runs like this:
as §1

Experiment [13] in a line: Quantitative High-Throughput drug screen in 47 multiple myeloma cell lines against the NCATS MIPE library collection: OPM2_DSMZ cell viability assay (AID 1919872). Note: nearly all actives have a fitted effect of over 30% in size. The procedure, abridged:
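Viability readout: CellTiter-Glo luminescence following 5 min room-temperature incubation with reagent. Prior exposure: 48 h, 37C, humidified 5% CO2, 500 cells per well.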

Experiment [14] can be described thus: Quantitative High-Throughput drug screen in 47 multiple myeloma cell lines against the NCATS MIPE library collection: KMS11_JCRBsus cell viability assay (AID 1919873). Note: nearly all actives have a fitted effect of over 50% in size. In short, it runs like this: as §1
Experiment [15] in a line: Quantitative High-Throughput drug screen in 47 multiple myeloma cell lines against the NCATS MIPE library collection: L363_DSMZ cell viability assay (AID 1918984). Note: nearly all actives have a fitted effect of over 40% in size. The procedure, abridged: as §1
A short description of experiment [16]: Quantitative High-Throughput drug screen in 47 multiple myeloma cell lines against the NCATS MIPE library collection: OPM1_PLB cell viability assay (AID 1918989). Note: nearly all actives have a fitted effect of over 40% in size. The procedure, abridged:
as §1

The nature of experiment [17]: Quantitative High-Throughput drug screen in 47 multiple myeloma cell lines against the NCATS MIPE library collection: VP6_DJ cell viability assay (AID 1919867). Note: nearly all actives have a fitted effect of over 40% in size. The procedure, abridged: as §1
A short description of experiment [18]: Quantitative High-Throughput drug screen in 47 multiple myeloma cell lines against the NCATS MIPE library collection: KMS28BM_JCRB cell viability assay (AID 1919874). Note: nearly all actives have a fitted effect of over 35% in size. The procedure, abridged: as §1
Experiment [19] in a line: Quantitative High-Throughput drug screen in 47 multiple myeloma cell lines against the NCATS MIPE library collection: OCIMY7_PLB cell viability assay (AID 1918987). Note: nearly all actives have a fitted effect of over 65% in size. In short, it runs like this: as §1

Inconclusive results are not listed. Unmarked numbers belong to inactive results. Activity calls are given as the source filed them. Calls come from the whole dose curve; as a rule, active = well fitted cell-killing curve with a large enough effect; inconclusive = small, poorly fitted or top-dose-only effect, or effect the other way; inactive = no such curve, though single readings can be large or run the other way.
Potency is the fitted concentration of half-maximal effect.

In general, viability refers to a read-out of living cells in per cent, often relative to untreated cells. Regarding `CCOc1cc(N)c(Cl)cc1C(=O)NCC1CN(Cc2ccc(F)cc2)CCO1` (stereo not given), the Potency result in experiment [1], in [2], in experiment [3], in experiment [4], in [6] and in [7] was “inactive” throughout. For the same compound, the Potency entry in experiment [8], in experiment [9], in experiment [10], in [11], in experiment [12] and in [13] was “inactive” throughout. The Potency entry in experiment [14] was “inactive”. Besides, in experiment [5], the viability is 114%.
Regarding `CCOC(=O)[C@H](CCc1ccccc1)N[C@H]1CCc2ccccc2N(CC(=O)O)C1=O`, the Potency in experiment [1] is 20.9 µM (active); in experiment [2] it was 20.9 µM (active); in experiment [15], 7.43 µM (active); in experiment [4], 23.5 µM (active); in experiment [16] it was 16.6 µM (active); in [6], 18.7 µM (active). Further, the Potency is 14.8 µM (active) in experiment [7]; 18.7 µM (active) in experiment [8]; 18.7 µM (active) in [17]; 29.6 µM (active) in experiment [9]; 20.9 µM (active) in [10]; 20.9 µM (active) in experiment [11]. Further, the Potency is 18.7 µM (active) in experiment [12], 8.33 µM (active) in [14] and 18.7 µM (active) in [18].
On to `CN(C)c1ccc(C(=C2C=CC(=[N+](C)C)C=C2)c2ccc(N(C)C)cc2)cc1`, for which the Potency in experiment [1] is 0.418 µM (active); in [2], 0.105 µM (active); in experiment [3], 0.105 µM (active); in experiment [19], 0.0187 µM (active); in [4], 0.0743 µM (active); in experiment [16] it was 0.0118 µM (active). Moreover, the Potency in experiment [5] is 0.0662 µM (active); in [6], 1.05 µM (active); in [7], 0.0833 µM (active); in experiment [8], 0.0235 µM (active); in [17], 0.0296 µM (active); in [9] it was 0.001 µM (active). For the same compound, the Potency in experiment [10] is 0.0166 µM (active); in experiment [12], 0.0935 µM (active); in experiment [13] it was 0.166 µM (active); in experiment [14] it was 0.0264 µM (active); in [18] it was 0.0743 µM (active).
With `NC(=O)c1cccnc1`, the Potency entry in [1], in experiment [2], in experiment [4], in [16], in experiment [6] and in experiment [8] was “inactive” throughout. Besides, the Potency result in [17], in [9], in experiment [10], in [14] and in experiment [18] was “inactive” each time. Besides, in [5], the viability is 105%. Further, the Potency in experiment [7] was 16.6 µM (active).
On to `O=C(O)CSCC(=O)NC1CCSC1=O` (stereo not given), for which the Potency entry in experiment [1], in experiment [2], in [16], in experiment [7], in experiment [8] and in [10] was “inactive” in each case. In addition, the Potency entry in experiment [11], in [12], in [14] and in experiment [18] was “inactive” each time. Besides, the viability in experiment [5] was 130%.
With `CNCC[C@H](Oc1cccc2ccccc12)c1cccs1`, the Potency in [1] was 18.7 µM (active); in [2], 18.7 µM (active); in [19], 0.59 µM (active); in experiment [4], 2.35 µM (active); in [16], 8.33 µM (active); in experiment [6], 2.35 µM (active). Moreover, the Potency in experiment [7] is 0.59 µM (active); in experiment [8], 0.833 µM (active); in experiment [17], 3.72 µM (active); in experiment [9] it was 2.64 µM (active); in [10] it was 4.18 µM (active); in [11], 3.72 µM (active). The Potency was 23.5 µM (active) in experiment [12], 26.4 µM (active) in [14] and 26.4 µM (active) in experiment [18].
As to `CC1(C)[C@H](C(=O)O)N2C(=O)C[C@H]2S1(=O)=O`, the Potency in experiment [1] was 0.0012 µM (active). Besides, the Potency entry in experiment [15], in experiment [16], in experiment [7], in [17], in experiment [10] and in [12] was “inactive” each time. The Potency result in [13], in [14] and in [18] was “inactive” each time. Further, in experiment [5], the viability was 120%.
As for `CN(C)CCc1c[nH]c2ccc(CS(=O)(=O)N3CCCC3)cc12`, the Potency entry in experiment [1], in experiment [3], in experiment [4], in experiment [16], in experiment [12] and in [18] was “inactive” throughout. For the same compound, the viability in experiment [5] was 119%. The Potency in experiment [8] is 20.9 µM (active).
For the compound `CN(C)CCc1c[nH]c2ccc(C[C@H]3COC(=O)N3)cc12`, the Potency entry in experiment [1], in experiment [15], in experiment [3], in experiment [19], in experiment [4] and in experiment [8] was “inactive” in each case. The Potency entry in experiment [17], in experiment [12], in experiment [13], in [14] and in experiment [18] was “inactive” each time. Also, the viability in experiment [5] is 104%. Besides, the Potency in [7] was 3.32 µM (active).
Regarding `Cc1cc(NS(=O)(=O)c2ccc(N)cc2)no1`, the Potency entry in experiment [2], in experiment [15], in [3], in experiment [16], in experiment [17] and in experiment [10] was “inactive” in each case. The Potency result in [11], in experiment [12], in experiment [13], in [14] and in experiment [18] was “inactive” throughout. Also, the Potency was 16.6 µM (active) in [19] and 10.5 µM (active) in experiment [6]. The viability in experiment [5] is 140%.
As to `N=C(N)c1ccc(OCCCCCOc2ccc(C(=N)N)cc2)cc1`, the Potency in [2] was 14.8 µM (active); in experiment [3], 20.9 µM (active); in experiment [19] it was 2.35 µM (active); in experiment [4], 14.8 µM (active); in [16], 11.8 µM (active); in [5], 20.9 µM (active). For the same compound, the Potency in experiment [6] was 23.5 µM (active); in experiment [7] it was 16.6 µM (active); in experiment [8] it was 4.69 µM (active); in [17], 2.09 µM (active); in experiment [10] it was 5.9 µM (active); in experiment [11], 5.9 µM (active). Also, the Potency in [12] and in [18] was 5.9 µM (active) each time. Moreover, the Potency entry in experiment [15] is “inactive”.
With `CC(C)C1CCC(C(=O)N[C@H](Cc2ccccc2)C(=O)O)CC1` (stereo not given in full), the Potency entry in [1], in [3], in experiment [16], in experiment [7], in experiment [8] and in experiment [10] was “inactive” throughout. Also, the Potency entry in experiment [11] and in [18] was “inactive” throughout. In addition, the figures for the Potency in experiment [12], in [13] and in experiment [14] were 23.5 µM (active), 0.0093 µM (active) and 16.6 µM (active), respectively.
With `COc1c(N2CCNC(C)C2)c(F)cc2c(=O)c(C(=O)O)cn(C3CC3)c12` (stereo not given), the Potency entry in experiment [1], in experiment [2], in experiment [4], in [7], in experiment [8] and in experiment [12] was “inactive” each time. Further, the Potency result in experiment [13], in experiment [14] and in experiment [18] was “inactive” throughout. Further, the viability in experiment [5] was 135%.
For `CC(C)NCC(O)c1ccc(NS(C)(=O)=O)cc1` (stereo not given), the Potency result in experiment [1], in experiment [2], in experiment [16], in experiment [7], in [9] and in experiment [10] was “inactive” each time. The Potency result in experiment [13], in experiment [14] and in experiment [18] was “inactive” throughout. Also, the viability in experiment [5] was 159%.
In the case of `N[C@@H](Cc1ccc(O)c(O)c1)C(=O)O`, the Potency entry in [1], in experiment [19], in [6], in experiment [7], in [8] and in experiment [12] was “inactive” throughout. Also, the Potency entry in experiment [18] is “inactive”. The Potency in experiment [5] was 26.4 µM (active).

(Values after PubChem BioAssay (NCATS).)
